Screens: PubChem, National Center for Advancing Translational Sciences (NCATS)
IL1B secr inh: inhibitors of inflammasome signaling (IL-1 beta secretion); activity change, % at 57.5 µM; THP-1 LPS/ATP IL-1B secretion, AlphaLISA, 16 h; active compounds read low; 360,000 compounds, 4.7% hits; in the data active means activity change below about -50%; inconclusive means mostly about -30% to -49%
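THP-1 cells pretreated 1 hr with compounds (up to 57.5 uM final), then stimulated with LPS (250 ng/mL final) plus ATP (1.25 mM final); secreted IL-1B measured by AlphaLISA after 16 hr, decreased signal indicating inhibition.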
ELG1 DNA repair: blocks ELG1-dependent DNA repair in HEK293T cells; AID 504467; 330,000 compounds, 2.3% hits; Potency, µM (series often up to 46.1 µM), actives largely listed as inhibitors; HEK293T ELG1-luciferase reporter, luminescence, 16 h; DNA damage induced by 5-fluorouridine; further: nearly all actives have a fitted effect of over 55% in size
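In this reporter screen, reduction of luminescence relative to DMSO vehicle indicated activity. Compounds and 5-fluorouridine were added together to 2,000 cells per well, incubated for 16 hr at 37 °C, then developed with ONE-Glo.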
TDP1 cell noCPT: qHTS for Inhibitors of human tyrosyl-DNA phosphodiesterase 1 (TDP1): qHTS in cells in absence of CPT | Potency, µM (highest dose often 46.2 µM), most hits filed as inhibitors | DT40 Tdp1-/- hTDP1 cells, no CPT, ATP luminescence, 48 h | 420,000 compounds, 15% hits; further: nearly all actives have a fitted effect of over 55% in size
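Chicken DT40 Tdp1-/- cells stably complemented with human TDP1 were seeded at 400 cells/well with DMSO in place of 20 nM camptothecin. After compound pinning, cells grew at least 48 hr at 37 °C; viability read by CellTiter-Glo luminescence.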
Giardia kill: Giardia lamblia killing; Giardia lamblia trophozoite viability; activity change, % at 7.66 µM, hits read low; 340,000 compounds, 0.15% hits; in the data active means activity change below about -80%; inconclusive means between about -30% and that limit;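 further: parasites exposed to compound for two days anaerobically before the ATP read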
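Compounds were tested on trophozoites seeded at 100 cells/well and held 48 hrs at 37 deg C anaerobically. An ATP-based luminescent kit measured the remaining live cells.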
TDP1 cell CPT: growth inhibition of DT40 Tdp1-/-;hTDP1 cells with camptothecin (screen for TDP1 inhibitors). chicken DT40 Tdp1-/-;hTDP1 cells + 20 nM CPT, ATP luminescence, 48 h. Potency, µM (top dose mostly 46.2 µM), actives largely listed as inhibitors. 420,000 compounds, 12% hits; further: nearly all actives have a fitted effect of over 55% in size
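Cell growth measured by CellTiter-Glo luminescence after a minimum 48 h, 37 C compound exposure with 20 nM CPT in Tdp1-knockout DT40 cells stably expressing hTDP1, seeded 400/well; qHTS titration format.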
TDP1 block: TDP1 (human) enzyme inhibition; Potency, µM (doses to about 130 µM), most hits filed as inhibitors; recombinant TDP1, AlphaScreen DNA substrate cleavage; 350,000 compounds, 0.28% hits; further: nearly all actives have a fitted effect of over 40% in size
Target sequence (Q9NUW8 whole entry, looked up): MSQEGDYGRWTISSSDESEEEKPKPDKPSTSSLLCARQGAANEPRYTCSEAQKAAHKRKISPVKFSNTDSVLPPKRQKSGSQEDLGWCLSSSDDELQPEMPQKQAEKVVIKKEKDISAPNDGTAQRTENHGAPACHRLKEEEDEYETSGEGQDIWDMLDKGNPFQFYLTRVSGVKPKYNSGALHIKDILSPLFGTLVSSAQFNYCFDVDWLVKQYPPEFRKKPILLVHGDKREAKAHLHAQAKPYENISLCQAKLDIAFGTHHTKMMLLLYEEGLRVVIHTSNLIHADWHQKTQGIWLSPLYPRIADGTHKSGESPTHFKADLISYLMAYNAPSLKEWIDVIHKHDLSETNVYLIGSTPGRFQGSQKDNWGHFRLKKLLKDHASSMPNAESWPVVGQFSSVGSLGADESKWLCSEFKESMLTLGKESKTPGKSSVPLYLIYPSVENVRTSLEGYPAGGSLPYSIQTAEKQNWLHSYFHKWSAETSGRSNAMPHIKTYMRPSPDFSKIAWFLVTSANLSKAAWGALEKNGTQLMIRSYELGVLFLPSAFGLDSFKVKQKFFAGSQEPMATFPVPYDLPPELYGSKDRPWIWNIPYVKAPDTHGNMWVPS
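Compounds were preincubated with Tdp1 (1 nM final) for 15 min at room temperature before substrate (15 nM final) started a 5 min reaction; beads (10 ug/ml final) were then added for 10 min before AlphaScreen detection.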
Hits are given with their value; n = inactive; u = inconclusive; x = no result shown; [ ] = another dose, or the depositor's remark. An excerpt weighted towards active compounds, which were near 19% of everything screened. Unless noted, the call rests on the fitted dose curve; in most records, active means well fitted curve in the direction sought with a large enough effect; inconclusive means small, poorly fitted or top-dose-only effect, or another doubt; inactive means no such curve, though single readings can be large; an effect the other way counts as inactive or inconclusive.

SMILES | IL1B secr inh | ELG1 DNA repair | TDP1 cell noCPT | Giardia kill | TDP1 cell CPT | TDP1 block
CC1(C(=O)Nc2ccc3c(c2)OCCO3)CN(S(C)(=O)=O)CC(=O)N1CC(F)(F)F (stereo not given) | n | x | n | x | n | x
CCOC(c1cc(OC)cc([N+](=O)[O-])c1OC)C(C)C(OC)[C@@H](C)/C=C/CC(=O)OC (stereo not given in full) | x | x | x | x | x | n[21 µM]
O=[N+]([O-])c1cc(Cl)ccc1N1CCN(c2ccccc2O)CC1 | -96 | n | u | n | n | n
C[C@@H]1CN([C@H](C)CO)C(=O)c2cc(Br)cnc2O[C@@H]1CN(C)C(=O)c1cccc(F)c1 | n | x | n | x | n | x
COc1ccc(-c2nc3c(C)cc(Br)cn3c2Cc2ccsc2)cc1OC | n | x | u | x | u | x
CN(C1CCCCC1)S(=O)(=O)c1ccc2c(c1)c(=O)c(C(=O)NCCc1ccccc1)cn2C | x | x | u | x | n | n
Cc1cccc(C)c1NC(=O)C(c1cccs1)N(Cc1ccco1)C(=O)Cn1nnc2ccccc21 (stereo not given) | n | n | 10.3µM | n | u | n
O=C(Nc1nnc([C@@H]2C[C@H](O)[C@@H](CO)O2)s1)c1cccc(Cl)c1 | n | x | n | x | n | x
CNCCOc1ccccc1C(C)(C)C | n | n | u | n | n | n
COc1ccc(C(=O)N[C@H](C(=O)Nc2nc3c(s2)CCCC3)C(C)C)cc1 | n | n | 23.1µM | n | u | n
O=C1c2ccccc2C(Nc2ccc(S(=O)(=O)N3CCOCC3)cc2)N1c1cccnc1 (stereo not given) | n | n | n | n | n | n
NS(=O)(=O)c1cnccc1Nc1cccc(F)c1 | n | x | n | n | n | x
CCn1c(=S)[nH]c2cc(S(=O)(=O)N3CCCCC3)ccc21 | n | u | 12.6µM | n | u | n
CCc1ccc(NC(=O)CCn2c(=O)c3cccn3c3ccccc32)cc1 | n | n | 18µM | n | 23µM | n
C=C1C(=O)OC2C1C(OC(=O)C(C)=CC)CC(=C)C1C(O)C3OC3(C)C21O (stereo not given) | -101 | x | 15µM | n | 15µM | x
COc1cc(C(=O)NC(=S)Nc2ccc3c(c2)OCO3)cc(OC)c1OC | n | u | n | n | n | n
CC1(C)OC(=O)C2(Cc3cc(C(F)(F)F)ccc3N3CCCCC32)C(=O)O1 (stereo not given) | x | x | n | n | n | n
Cc1ccc(Cn2c(SCC(C)C)nc3c2c(=O)n(C)c(=O)n3C)cc1 | n | u | 25.9µM | n | 25.9µM | n
CN(C)CCCNC(=S)N(Cc1cccs1)Cc1cc2cc3c(cc2[nH]c1=O)OCCO3 | n | u | u | n | u | n
Oc1ccccc1/C=N/n1cnn(Cc2ccccc2Cl)c1=S | n | n | u | n | u | n
CC(=O)Nc1ccc(NC(=O)C2CC(=O)N(C(C)C)C2)cc1 (stereo not given) | n | n | n | n | n | x
COc1ccccc1CNC(=O)Cc1csc(NC(=O)Nc2ccccc2OC)n1 | n | u | 23.1µM | n | 16.4µM | n
Cc1ccc(-c2nc(CSCC(=O)NCCN3CCN(Cc4ccccc4)CC3)c(C)o2)cc1 | n | 16.4µM | 20.6µM | n | u | n
CCN(N=O)c1ccc(/C=C/c2ccnc3ccccc23)cc1 | x | x | 6.31µM | x | 6.31µM | x
CS(=O)(=O)c1ccc2nc(NC(=O)c3cccc([N+](=O)[O-])c3)sc2c1 | n | u | 18.4µM | u | n | x
SMILES | IL1B secr inh | ELG1 DNA repair | TDP1 cell noCPT | Giardia kill | TDP1 cell CPT | TDP1 block
O=[N+]([O-])c1cccnc1Nc1ccc(Cl)cc1 | n | x | n | x | n | x
N#C/C(=C(/O)COc1ccc(Cl)cc1)c1nc2ccccc2s1 | n | u | 9.2µM | n | u | n
Cc1ccc2cc(C#N)c(N3CCCN(C(=S)NCCCN(C)C)CC3)nc2c1 | u | n | 15µM | n | 16µM | x
OC(c1cccc(Cl)c1)c1nc(-c2csc3ccccc23)cs1 (stereo not given) | n | x | u | x | 14.6µM | x
COc1ccc(NC(=O)CN(C)C(=O)c2cccc(S(=O)(=O)N3CCN(C)CC3)c2)cc1 | n | n | n | n | n | n
O=c1cc(-c2ccc([N+](=O)[O-])cc2)c2cc3c(cc2[nH]1)OCCO3 | u | n | 10.3µM | n | u | n
CCc1nc2nc(C)cc(C)n2c1Nc1ccc(OC)cc1 | n | x | 18µM | x | u | x
